In PubChem BioAssay AID1159580 (chemical genetic matrix, 2015):
Where “and” joins values, the source holds several entries; their conditions need not be identical. Equal values may be shown once. About 2,000 (36%) of roughly 5,500 compounds were called active. Another 18% or so got no clear call; they are omitted. Cut-off read from the data, not from the text of the source: active = normalized growth mostly below about 0.91 (no sharp cut-off); inconclusive = no clear call, values can overlap the other calls; inactive = mostly above about 0.92. This is one part of the list.

Assay: chemical genetic growth profiling, strain panel (AID 1159580);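 note: tested at 20 µM; growth read once vehicle control cultures reached saturation at 30 °C; 1 = growth at the plate median or of vehicle wells; lower values mean less growth of the strain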
Conditions: S. cerevisiae deletion strains, growth OD

C#CCCCCCCCCCCCC(O)CC(O)CO (configuration not stated)
normalized growth (locus YAL013W, strain DEP1, stronger effect = lower value): 1 (inactive)
normalized growth (locus YAL021C, strain ccr4, stronger effect = lower value): 0.979 (inactive)
normalized growth (locus YAL026C, strain drs2, stronger effect = lower value): 0.992 (inactive)
normalized growth (locus YAL030W, strain snc1, stronger effect = lower value): 0.99 (inactive)
normalized growth (locus YBL061C, strain skt5, stronger effect = lower value): 0.987 (inactive)
normalized growth (locus YBR009C, strain hhf1, stronger effect = lower value): 0.991 (inactive)
normalized growth (locus YBR021W, strain FUR4, stronger effect = lower value): 0.974 (inactive)
normalized growth (locus YBR023C, strain chs3, stronger effect = lower value): 0.983 (inactive)
normalized growth (locus YBR171W, strain sec66, stronger effect = lower value): 0.999 (inactive)
normalized growth (locus YBR229C, strain ROT2, stronger effect = lower value): 1 (inactive)
normalized growth (locus YBR231C, strain swc5, stronger effect = lower value): 0.993 (inactive)
normalized growth (locus YBR279W, strain paf1, stronger effect = lower value): 0.995 (inactive)
normalized growth (locus YCL011C, strain gbp2, stronger effect = lower value): 0.988 (inactive)
normalized growth (locus YCL016C, strain dcc1, stronger effect = lower value): 0.97 (inactive)
normalized growth (locus YCL029C, strain bik1, stronger effect = lower value): 1.01 (inactive)
normalized growth (locus YCL061C, strain MRC1, stronger effect = lower value): 0.979 (inactive)
normalized growth (locus YCL069W, strain vba3, stronger effect = lower value): 0.992 (inactive)
normalized growth (locus YCR088W, strain abp1, stronger effect = lower value): 0.985 (inactive)
normalized growth (locus YDL005C, strain med2, stronger effect = lower value): 0.974 (inactive)
normalized growth (locus YDL035C, strain GPR1, stronger effect = lower value): 0.984 (inactive)
normalized growth (locus YDL040C, strain nat1, stronger effect = lower value): 0.988 (inactive)
normalized growth (locus YDL074C, strain BRE1, stronger effect = lower value): 0.988 (inactive)
normalized growth (locus YDL101C, strain DUN1, stronger effect = lower value): 1.01 (inactive)
normalized growth (locus YDL134C, strain PPH21, stronger effect = lower value): 0.995 (inactive)
normalized growth (locus YDL185W, strain tfp1, stronger effect = lower value): 1.01 (inactive)
normalized growth (locus YDL192W, strain arf1, stronger effect = lower value): 1 (inactive)
normalized growth (locus YDR001C, strain nth1, stronger effect = lower value): 0.982 (inactive)
normalized growth (locus YDR069C, strain doa4, stronger effect = lower value): 0.994 (inactive)
normalized growth (locus YDR101C, strain arx1, stronger effect = lower value): 0.987 (inactive)
normalized growth (locus YDR137W, strain rgp1, stronger effect = lower value): 0.986 (inactive)
normalized growth (locus YDR150W, strain NUM1, stronger effect = lower value): 0.999 (inactive)
normalized growth (locus YDR159W, strain sac3, stronger effect = lower value): 1 (inactive)
normalized growth (locus YDR162C, strain NBP2, stronger effect = lower value): 1.03 (inactive)
normalized growth (locus YDR195W, strain ref2): 0.986 (inactive)
normalized growth (locus YDR297W, strain sur2, stronger effect = lower value): 0.988 (inactive)
normalized growth (locus YDR318W, strain mcm21, stronger effect = lower value): 1.01 (inactive)
normalized growth (locus YDR334W, strain swr1, stronger effect = lower value): 0.991 (inactive)
normalized growth (locus YDR335W, strain msn5, stronger effect = lower value): 0.988 (inactive)
normalized growth (locus YDR388W, stronger effect = lower value): 0.999 (inactive)
normalized growth (locus YDR392W, strain spt3, stronger effect = lower value): 0.877 (inactive)
normalized growth (locus YDR502C, strain sam2, stronger effect = lower value): 1 (inactive)
normalized growth (locus YEL003W, strain gim4, stronger effect = lower value): 0.98 (inactive)
normalized growth (locus YEL037C, strain rad23, stronger effect = lower value): 0.995 (inactive)
normalized growth (locus YEL061C, strain CIN8 (second series), stronger effect = lower value): 0.986 (inactive)
normalized growth (locus YEL061C, strain CIN8, stronger effect = lower value): 0.997 (inactive)
normalized growth (locus YER015W, strain faa2, stronger effect = lower value): 0.972 (inactive)
normalized growth (locus YER016W, strain bim1, stronger effect = lower value): 0.989 (inactive)
normalized growth (locus YER110C, stronger effect = lower value): 1 (inactive)
normalized growth (locus YER111C, strain swi4, stronger effect = lower value): 0.971 (inactive)
normalized growth (locus YER155C, strain BEM2 (second series), stronger effect = lower value): 0.953 (inactive)
normalized growth (locus YER155C, strain BEM2, stronger effect = lower value): 1.01 (inactive)
normalized growth (locus YER167W, strain BCK2, stronger effect = lower value): 0.998 (inactive)
normalized growth (locus YFR010W, strain ubp6, stronger effect = lower value): 0.993 (inactive)
normalized growth (locus YGL078C, strain dbp3, stronger effect = lower value): 1.02 (inactive)
normalized growth (locus YGL086W, strain mad1, stronger effect = lower value): 1.01 (inactive)
normalized growth (locus YGL167C, strain pmr1, stronger effect = lower value): 0.983 (inactive)
normalized growth (locus YGL173C, strain kem1, stronger effect = lower value): 0.983 (inactive)
normalized growth (locus YGL227W, strain vid30, stronger effect = lower value): 0.993 (inactive)
normalized growth (locus YGL240W, strain doc1, stronger effect = lower value): 1 (inactive)
normalized growth (locus YGL248W, strain PDE1, stronger effect = lower value): 0.997 (inactive)
normalized growth (locus YGL253W, strain hxk2, stronger effect = lower value): 0.991 (inactive)
normalized growth (locus YGR078C, strain PAC10, stronger effect = lower value): 0.981 (inactive)
normalized growth (locus YGR135W, strain pre9, stronger effect = lower value): 0.992 (inactive)
normalized growth (locus YGR229C, strain SMI1, stronger effect = lower value): 1.07 (inactive)
normalized growth (locus YGR252W, strain gcn5, stronger effect = lower value): 0.993 (inactive)
normalized growth (locus YHR013C, strain ard1, stronger effect = lower value): 0.939 (inactive)
normalized growth (locus YHR027C, strain rpn1, stronger effect = lower value): 0.984 (inactive)
normalized growth (locus YHR030C, strain SLT2, stronger effect = lower value): 0.999 (inactive) and 0.85 (active)
normalized growth (locus YHR079C, strain IRE1 (second series), stronger effect = lower value): 1 (inactive)
normalized growth (locus YHR079C, strain IRE1, stronger effect = lower value): 0.782 (active)
normalized growth (locus YHR094C, strain hxt1, stronger effect = lower value): 1.01 (inactive)
normalized growth (locus YHR129C, strain ARP1, stronger effect = lower value): 0.996 (inactive)
normalized growth (locus YHR142W, strain chs7, stronger effect = lower value): 0.96 (inactive)
normalized growth (locus YHR200W, strain rpn10, stronger effect = lower value): 1.01 (inactive)
normalized growth (locus YIL066C, strain RNR3, stronger effect = lower value): 0.983 (inactive)
normalized growth (locus YIL073C, strain SPO22, stronger effect = lower value): 1.03 (inactive)
normalized growth (locus YIL125W, strain kgd1, stronger effect = lower value): 1.03 (inactive)
normalized growth (locus YIR030C, strain dcg1, stronger effect = lower value): 1 (inactive)
normalized growth (locus YJL092W, strain hpr5, stronger effect = lower value): 0.98 (inactive)
normalized growth (locus YJL095W, strain BCK1 (second series), stronger effect = lower value): 0.985 (inactive)
normalized growth (locus YJL095W, strain BCK1, stronger effect = lower value): 1.03 (inactive) and 0.819 (active)
normalized growth (locus YJL115W, strain asf1, stronger effect = lower value): 0.968 (inactive)
normalized growth (locus YJL129C, strain trk1, stronger effect = lower value): 0.963 (inactive)
normalized growth (locus YJL134W, strain LCB3, stronger effect = lower value): 1.03 (inactive)
normalized growth (locus YJL154C, strain vps35, stronger effect = lower value): 0.976 (inactive)
normalized growth (locus YJL164C, strain tpk1, stronger effect = lower value): 0.982 (inactive)
normalized growth (locus YJL166W, strain qcr8, stronger effect = lower value): 0.98 (inactive)
normalized growth (locus YJL168C, strain set2, stronger effect = lower value): 1.01 (inactive)
normalized growth (locus YJL187C, strain SWE1 (second series), stronger effect = lower value): 0.992 (inactive)
normalized growth (locus YJL187C, strain SWE1, stronger effect = lower value): 0.979 (inactive)
normalized growth (locus YJR043C, strain POL32, stronger effect = lower value): 0.989 (inactive)
normalized growth (locus YJR066W, strain TOR1, stronger effect = lower value): 0.835 (inactive)
